# Data taken from PubChem BioAssay (NCATS).
# Results filed as inconclusive are left out. Entries that show only a call come without a potency. Values without a mark were called inactive. The source made the active and inactive calls. Calls come from the whole dose curve; as a rule, active = well fitted curve in the direction sought with a large enough effect; inconclusive = small, poorly fitted or top-dose-only effect, or another doubt; inactive = no such curve, though single readings can be large; an effect the other way counts as inactive or inconclusive.
# Experiments:
# [1] = Quantitative High-Throughput drug screen in 47 multiple myeloma cell lines against the NCATS MIPE library collection: H1112_PLB cell viability assay (AID 1918967; note: nearly all actives have a fitted effect of over 30% in size; note: potency is the fitted concentration of half-maximal effect); conditions: H1112 myeloma cells viability, ATP luminescence, 48 h; series mostly up to 45.8 µM
# In short: (§1)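 Steps: seed 500 cells per well; pin-transfer MIPE 4.0 library; incubate 48 h at 37C, 5% CO2, humidified; add CellTiter-Glo, 5 min room temperature; read luminescence.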
# [2] = Quantitative High-Throughput drug screen in 47 multiple myeloma cell lines against the NCATS MIPE library collection: KMS27_JCRB cell viability assay (AID 1918970); conditions: KMS27 myeloma cells, CellTiter-Glo ATP viability, 48 h; viability (% of DMSO): at 45.8 µM (top of the series); note: nearly all actives have a fitted effect of over 30% in size; note: potency is the fitted concentration of half-maximal effect
# In short: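 KMS27_JCRB myeloma cells, 500 per well, exposed 48 h at 37 C, 5% CO2 to MIPE 4.0 compounds. Viability from ATP by CellTiter-Glo luminescence, normalized to DMSO (100%) and medium-only (0%) wells.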
# [3] = Quantitative High-Throughput drug screen in 47 multiple myeloma cell lines against the NCATS MIPE library collection: KMS12BM_JCRB cell viability assay (AID 1918971); conditions: KMS12BM myeloma viability, CellTiter-Glo ATP, 48 h; series mostly up to 45.8 µM; note: nearly all actives have a fitted effect of over 35% in size; note: potency is the fitted concentration of half-maximal effect
# In short: (§2)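 Myeloma cells (500 per well) were exposed to MIPE 4.0 compounds by pin transfer and incubated 48 hours at 37C, 5% CO2. Viability was read as ATP by CellTiter-Glo luminescence, normalised to DMSO (100%) and media-only (0%) wells.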
# [4] = Quantitative High-Throughput drug screen in 47 multiple myeloma cell lines against the NCATS MIPE library collection: KMS12PE_JCRB cell viability assay (AID 1918972); conditions: KMS12PE myeloma viability, CellTiter-Glo ATP, 48 h; series mostly up to 45.8 µM; note: nearly all actives have a fitted effect of over 30% in size; note: potency is the fitted concentration of half-maximal effect
# In short: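 CellTiter-Glo luminescence (ATP) after 48 h compound exposure, 37C/5% CO2; 500 cells/well; MIPE 4.0 approved/investigational drugs pinned in; DMSO = 100%, media only = 0% viability.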
# [5] = Quantitative High-Throughput drug screen in 47 multiple myeloma cell lines against the NCATS MIPE library collection: KMS26_JCRB cell viability assay (AID 1918975); conditions: KMS26 myeloma cells viability, CellTiter-Glo ATP, 48 h; series mostly up to 45.8 µM; note: nearly all actives have a fitted effect of over 45% in size; note: potency is the fitted concentration of half-maximal effect
# In short: as §2
# [6] = Quantitative High-Throughput drug screen in 47 multiple myeloma cell lines against the NCATS MIPE library collection: MOLP8_DSMZ cell viability assay (AID 1918977); conditions: MOLP8 myeloma viability, CellTiter-Glo ATP luminescence, 48 h; series mostly up to 45.8 µM; note: nearly all actives have a fitted effect of over 45% in size; note: potency is the fitted concentration of half-maximal effect
# In short: (§3)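 500 cells/well; MIPE 4.0 drugs pin-transferred; 48 h, 37C, 5% CO2. CellTiter-Glo, 5 min RT, luminescence. Controls: DMSO 100%, media 0%.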
# [7] = Quantitative High-Throughput drug screen in 47 multiple myeloma cell lines against the NCATS MIPE library collection: NCIH929_DSMZ cell viability assay (AID 1918978); conditions: NCI-H929 myeloma viability, CellTiter-Glo ATP, 48 h; series mostly up to 45.8 µM; note: nearly all actives have a fitted effect of over 35% in size; note: potency is the fitted concentration of half-maximal effect
# In short: as §3
# [8] = Quantitative High-Throughput drug screen in 47 multiple myeloma cell lines against the NCATS MIPE library collection: OCIMY1_PLB cell viability assay (AID 1918979); conditions: OCI-MY1 myeloma viability, CellTiter-Glo ATP, 48 h; series mostly up to 45.8 µM; note: nearly all actives have a fitted effect of over 35% in size
# In short: as §3
# [9] = Quantitative High-Throughput drug screen in 47 multiple myeloma cell lines against the NCATS MIPE library collection: MM1S_ATCC cell viability assay (AID 1918980); conditions: MM1S myeloma viability, CellTiter-Glo ATP luminescence, 48 h; series mostly up to 45.8 µM; note: nearly all actives have a fitted effect of over 45% in size; note: potency is the fitted concentration of half-maximal effect
# In short: as §3
# [10] = Quantitative High-Throughput drug screen in 47 multiple myeloma cell lines against the NCATS MIPE library collection: MM1R_ATCC cell viability assay (AID 1918981); conditions: MM1R multiple myeloma cells, CellTiter-Glo viability, 48 h; series mostly up to 45.8 µM; note: nearly all actives have a fitted effect of over 35% in size; note: potency is the fitted concentration of half-maximal effect
# In short: as §3
# [11] = Quantitative High-Throughput drug screen in 47 multiple myeloma cell lines against the NCATS MIPE library collection: LP1_DSMZ cell viability assay (AID 1918982); conditions: LP1 myeloma viability, CellTiter-Glo ATP luminescence, 48 h; series mostly up to 45.8 µM; note: nearly all actives have a fitted effect of over 35% in size
# In short: as §3
# [12] = Quantitative High-Throughput drug screen in 47 multiple myeloma cell lines against the NCATS MIPE library collection: KMS28PE_JCRB cell viability assay (AID 1918983); conditions: KMS28PE multiple myeloma viability, CellTiter-Glo ATP, 48 h; series mostly up to 45.8 µM; note: nearly all actives have a fitted effect of over 35% in size; note: potency is the fitted concentration of half-maximal effect
# In short: as §3
# [13] = Quantitative High-Throughput drug screen in 47 multiple myeloma cell lines against the NCATS MIPE library collection: KMS34_JCRB cell viability assay (AID 1918985); conditions: KMS34 myeloma viability, CellTiter-Glo ATP luminescence, 48 h; series mostly up to 45.8 µM; note: nearly all actives have a fitted effect of over 40% in size; note: potency is the fitted concentration of half-maximal effect
# In short: as §3
# [14] = Quantitative High-Throughput drug screen in 47 multiple myeloma cell lines against the NCATS MIPE library collection: Karpas25_ECACC cell viability assay (AID 1918968; note: nearly all actives have a fitted effect of over 35% in size; note: potency is the fitted concentration of half-maximal effect); conditions: Karpas25 myeloma viability, CellTiter-Glo ATP, 48 h; series mostly up to 45.8 µM
# In short: as §1
# [15] = Quantitative High-Throughput drug screen in 47 multiple myeloma cell lines against the NCATS MIPE library collection: KMS21BM_JCRB cell viability assay (AID 1918974); conditions: ATP luminescence, 48 h; viability: at 45.8 µM (top of the series); note: potency is the fitted concentration of half-maximal effect
# In short: as §1
# [16] = Quantitative High-Throughput drug screen in 47 multiple myeloma cell lines against the NCATS MIPE library collection: MMM1_PLB cell viability assay (AID 1918976); conditions: MMM1 myeloma cells viability, CellTiter-Glo, 48 h; series mostly up to 45.8 µM; note: nearly all actives have a fitted effect of over 35% in size; note: potency is the fitted concentration of half-maximal effect
# In short: as §3
# [17] = Quantitative High-Throughput drug screen in 47 multiple myeloma cell lines against the NCATS MIPE library collection: KMS20_JCRB cell viability assay (AID 1918973); conditions: CellTiter-Glo ATP, 48 h; series mostly up to 45.8 µM; note: nearly all actives have a fitted effect of over 45% in size
# In short: as §1
# [18] = Quantitative High-Throughput drug screen in 47 multiple myeloma cell lines against the NCATS MIPE library collection: L363_DSMZ cell viability assay (AID 1918984); conditions: L363 myeloma viability, CellTiter-Glo ATP luminescence, 48 h; series mostly up to 45.8 µM; note: nearly all actives have a fitted effect of over 40% in size; note: potency is the fitted concentration of half-maximal effect
# In short: as §3
smiles,measurement,setting,value
Oc1cc2c(cc1O)C1c3ccc(O)c(O)c3OCC1(O)C2 (centres undefined),Potency,[1],inactive
same,Potency,[2],inactive
same,Potency,[3],inactive
same,Potency,[4],inactive
same,Potency,[5],inactive
same,Potency,[6],inactive
same,Potency,[7],inactive
same,Potency,[8],inactive
same,Potency,[9],9.35 µM (active)
same,Potency,[10],inactive
same,Potency,[11],inactive
same,Potency,[12],inactive
same,Potency,[13],inactive
Cc1noc(-c2ccc(CSCCC(=O)O)cc2)c1NC(=O)OC(C)c1ccccc1Cl (centres undefined),Potency,[1],inactive
same,Potency,[2],inactive
same,Potency,[3],inactive
same,Potency,[5],inactive
same,Potency,[6],inactive
same,Potency,[7],inactive
same,Potency,[9],inactive
same,Potency,[10],inactive
CCCCC(=O)O[C@]1(C(=O)CO)[C@@H](C)C[C@H]2[C@@H]3CCC4=CC(=O)C=C[C@]4(C)[C@@]3(F)[C@@H](O)C[C@@]21C,Potency,[14],0.0148 µM (active)
same,Potency,[2],11.8 µM (active)
same,Potency,[3],inactive
same,viability,[15],131% (active)
same,Potency,[5],inactive
same,Potency,[16],inactive
same,Potency,[6],0.526 µM (active)
same,Potency,[7],inactive
same,Potency,[8],inactive
same,Potency,[10],inactive
same,Potency,[12],inactive
same,Potency,[13],0.0372 µM (active)
CN(N=O)C(=O)N[C@H]1C(O)OC(CO)[C@@H](O)[C@H]1O (some centres undefined),Potency,[1],inactive
same,Potency,[14],inactive
same,Potency,[17],inactive
same,Potency,[6],inactive
same,Potency,[11],inactive
same,Potency,[18],inactive
OC[C@H]1OC(O)C[C@@H](O)[C@H]1O (some centres undefined),Potency,[1],inactive
same,Potency,[2],inactive
same,Potency,[5],inactive
same,Potency,[16],inactive
same,Potency,[6],inactive
same,Potency,[8],inactive
same,Potency,[9],inactive
same,Potency,[11],inactive
same,Potency,[12],inactive
same,Potency,[18],inactive
same,Potency,[13],inactive
COc1ccc(CCC(=O)c2c(O)cc(O[C@@H]3O[C@H](CO)[C@@H](O)[C@H](O)[C@@H]3O[C@@H]3O[C@@H](C)[C@H](O)[C@@H](O)[C@@H]3O)cc2O)cc1O,Potency,[14],9.35 µM (active)
same,Potency,[3],inactive
same,Potency,[4],inactive
same,Potency,[15],inactive
same,Potency,[5],inactive
same,Potency,[16],inactive
same,Potency,[8],inactive
same,Potency,[9],9.35 µM (active)
same,Potency,[10],inactive
same,Potency,[11],inactive
same,Potency,[12],inactive
C[C@@]12C[C@@]3(O)O[C@@H](O1)[C@]1(COC(=O)c4ccccc4)[C@@H]3C[C@@]12O[C@@H]1O[C@H](CO)[C@@H](O)[C@H](O)[C@@H]1O,Potency,[1],inactive
same,Potency,[14],inactive
same,Potency,[2],inactive
same,Potency,[5],inactive
same,Potency,[7],inactive
same,Potency,[11],inactive
same,Potency,[12],inactive
same,Potency,[18],inactive
Cc1onc(-c2ccccc2)c1C(=O)N[C@@H]1C(=O)N2[C@@H](C(=O)O)C(C)(C)S[C@@H]12,Potency,[1],inactive
same,Potency,[14],inactive
same,Potency,[3],inactive
same,Potency,[4],inactive
same,Potency,[15],inactive
same,Potency,[5],inactive
same,Potency,[7],inactive
same,Potency,[10],inactive
N[C@H]1CN(c2c(F)cc3c(=O)c(C(=O)O)cn(C4C[C@@H]4F)c3c2Cl)CC12CC2 (some centres undefined),Potency,[1],inactive
same,Potency,[2],inactive
same,Potency,[4],inactive
same,Potency,[5],16.6 µM (active)
same,Potency,[7],inactive
same,Potency,[8],inactive
same,Potency,[9],inactive
same,Potency,[10],inactive
same,Potency,[11],inactive
same,Potency,[18],inactive
COC(=O)[C@H](CCCN=C(N)N)NS(=O)(=O)c1ccc(C)cc1,Potency,[1],inactive
same,Potency,[2],inactive
same,Potency,[3],inactive
same,Potency,[4],inactive
same,Potency,[17],inactive
same,Potency,[15],inactive
same,Potency,[5],inactive
same,Potency,[7],inactive
same,Potency,[8],inactive
same,Potency,[9],inactive
same,Potency,[10],inactive
same,Potency,[11],inactive
same,Potency,[12],inactive
same,Potency,[18],inactive
same,Potency,[13],inactive
CC(=CC(=O)Nc1ccccc1C(=O)O)c1ccc2ccccc2c1,Potency,[14],20.9 µM (active)
same,Potency,[4],23.5 µM (active)
same,Potency,[15],inactive
same,Potency,[7],7.43 µM (active)
same,Potency,[8],inactive
same,Potency,[9],8.33 µM (active)
same,Potency,[12],inactive
CC(C)(C)[C@H](NC(=O)c1ccc(N)c(Cl)c1)C(=O)N1CCC[C@@H]1C(=O)N[C@H](C#N)CC(=O)O,viability,[1],116% [at 3.51 µM]
same,Potency,[2],1.05 µM (active)
same,viability (% of DMSO),[5],125% [at 3.51 µM]
same,viability (% of control),[6],110% [at 3.51 µM]
same,"viability, % of control",[7],122% [at 3.51 µM]
same,viability,[8],103% [at 3.51 µM]
same,viability (% of control),[9],120% [at 3.51 µM]
same,viability (% of control),[10],128% [at 3.51 µM]
same,"viability, % of DMSO control",[12],131% [at 3.51 µM]
same,viability (% of control),[18],111% [at 3.51 µM]
same,"viability, percent of control",[13],103% [at 3.51 µM]
CCN1CCN(C(=O)N[C@H](C(=O)N[C@@H]2C(=O)N3C(C(=O)O)=C(CSc4nnnn4C)CS[C@@H]23)c2ccc(O)cc2)C(=O)C1=O,Potency,[1],inactive
same,Potency,[14],inactive
same,Potency,[4],inactive
same,Potency,[17],inactive
same,Potency,[5],inactive
same,Potency,[8],inactive
same,Potency,[12],inactive
CC(=O)O[C@]1(C(C)=O)CC[C@H]2[C@@H]3C=C(C)C4=CC(=O)CC[C@]4(C)[C@@H]3CC[C@@]21C,Potency,[14],8.33 µM (active)
same,Potency,[2],9.35 µM (active)
same,Potency,[3],9.35 µM (active)
same,Potency,[4],11.8 µM (active)
same,Potency,[5],inactive
same,Potency,[16],18.7 µM (active)
same,Potency,[8],inactive
same,Potency,[9],2.35 µM (active)
same,Potency,[10],11.8 µM (active)
same,Potency,[12],inactive
same,Potency,[18],9.35 µM (active)
same,Potency,[13],inactive
COC(=O)C1C2CC3c4[nH]c5cc(OC)ccc5c4CCN3CC2CC(OC(=O)c2cc(OC)c(OC)c(OC)c2)C1OC (centres undefined),Potency,[1],16.6 µM (active)
same,Potency,[14],23.5 µM (active)
same,Potency,[4],18.7 µM (active)
same,Potency,[5],inactive
same,Potency,[16],20.9 µM (active)
same,Potency,[9],14.8 µM (active)
same,Potency,[10],13.2 µM (active)
same,Potency,[12],14.8 µM (active)
CC(C(C)N1CC(=O)NC(=O)C1)N1CC(=O)NC(=O)C1 (centres undefined),Potency,[1],inactive
same,Potency,[14],inactive
same,Potency,[3],0.59 µM (active)
same,Potency,[4],1.32 µM (active)
same,Potency,[17],inactive
same,Potency,[15],0.332 µM (active)
same,Potency,[6],0.0105 µM (active)
same,Potency,[7],inactive
same,Potency,[8],inactive
same,Potency,[9],inactive
same,Potency,[12],inactive
CC(Oc1ccc(O)cc1)(P(=O)(O)O)P(=O)(O)O,Potency,[1],inactive
same,Potency,[2],inactive
same,Potency,[4],inactive
same,Potency,[5],inactive
same,Potency,[16],inactive
same,Potency,[6],inactive
same,Potency,[7],inactive
same,Potency,[8],inactive
same,Potency,[11],inactive
same,Potency,[12],inactive
same,Potency,[18],inactive
